In PubChem BioAssay AID1159580 (chemical genetic matrix, 2015):
The campaign covered roughly 5,500 compounds. About 2,000 (36%) were called active. About 18% were inconclusive and are not listed. Rule as the data show it: active = normalized growth mostly below about 0.91 (no sharp cut-off); inconclusive = no clear call, values can overlap the other calls; inactive = mostly above about 0.92. The list shows a part of the results.

Assay: chemical genetic growth profiling, strain panel (AID 1159580);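 also: tested at 20 µM; growth read once vehicle control cultures reached saturation at 30 °C; 1 = growth at the plate median or of vehicle wells; lower values mean less growth of the strain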
Conditions: S. cerevisiae deletion strains, growth OD

Measured: normalized growth

Cc1ccc(OCc2nnc(SCC(=O)Nc3cccc4c3OCO4)n2-c2ccccc2)c2c1CCC2
inactive: locus YAL013W, strain DEP1, hits give low values 1.01 | locus YBR229C, strain ROT2, hits give low values 1.01 | locus YCL061C, strain MRC1, hits give low values 1 | locus YDL101C, strain DUN1, hits give low values 0.992 | locus YDR150W, strain NUM1, hits give low values 0.982 | locus YEL061C, strain CIN8, hits give low values 0.99 | locus YGR078C, strain PAC10, hits give low values 1 | locus YGR229C, strain SMI1, hits give low values 0.993 | locus YHR030C, strain SLT2, hits give low values 1 | locus YHR087W, strain rtc3, hits give low values 0.992 | locus YJR043C, strain POL32, hits give low values 1 | locus YJR075W, strain HOC1, hits give low values 1.01 | locus YKL190W, strain CNB1, hits give low values 0.973 | locus YLR039C, strain RIC1, hits give low values 0.991 | locus YLR058C, strain SHM2 (second series), hits give low values 1.01 | locus YLR085C, strain ARP6, hits give low values 0.995 | locus YLR262C, strain YPT6, hits give low values 0.985 | locus YML094W, strain GIM5, hits give low values 0.98 | locus YMR219W, strain ESC1, hits give low values 0.999 | locus YMR263W, strain SAP30, hits give low values 1.01 | locus YNL128W, strain TEP1, hits give low values 0.984 | locus YNL153C, strain GIM3, hits give low values 1 | locus YNL298W, strain CLA4 (second series), hits give low values 0.988 | locus YNL322C, strain KRE1, hits give low values 0.992 | locus YNR030W, strain Alg12, hits give low values 0.995 | locus YPL055C, strain LGE1, hits give low values 0.991 | locus YPL241C, strain CIN2, hits give low values 0.999 | locus YPR135W, strain CTF4, hits give low values 1.02
